# Source: PubChem
# Compounds with a hit are over-represented: about 3.8% of the library has one in this group of screens.
# PLK1 PBD block: blocks phosphopeptide binding to human PLK1 polo-box domain. Potency, µM, usual class: inhibitors. AID 720504. actives 2.8% (n = 360,000). Plk1 PBD binding of FITC phosphopeptide, fluorescence polarization. P53350; also: series mostly up to about 57 µM; nearly all actives have a fitted effect of over 65% in size
# MBNL1-CUG inh: blocks human MBNL1 binding to CUG repeat RNA. TR-FRET MBNL1-His/biotin-(CUG)12 binding, 665/545 ratio. Potency, µM (doses to about 57.5 µM), most hits filed as inhibitors. actives 0.036% (n = 280,000); active = well fitted inhibition curve with a large enough effect in the signal ratio, with a control signal flat, not every such curve was filed as active; inconclusive = small, poorly fitted or top-dose-only effect, or effect the other way, or a change in a side signal; inactive = no such curve, though single readings can be large or run the other way; the % refers to the signal ratio
#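 Ratiometric TR-FRET (665 over 545 nm, excitation 340 nm) tracks disruption of MBNL1-His/biotin-(CUG)12 complex after 60 min at room temperature, with compounds at 92 nM to 58 uM final.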
# CBFb-RUNX1 inh: blocks binding between human CBF-beta and RUNX1. AID 1477. 230,000 tested, under 10 active. AlphaScreen CBFb-His/RUNX1-biotin binding, biochemical. Potency, µM (series often up to 59.8 µM), most hits filed as inhibitors. Q01196+Q13951
# Target sequence (Q01196 whole entry, looked up): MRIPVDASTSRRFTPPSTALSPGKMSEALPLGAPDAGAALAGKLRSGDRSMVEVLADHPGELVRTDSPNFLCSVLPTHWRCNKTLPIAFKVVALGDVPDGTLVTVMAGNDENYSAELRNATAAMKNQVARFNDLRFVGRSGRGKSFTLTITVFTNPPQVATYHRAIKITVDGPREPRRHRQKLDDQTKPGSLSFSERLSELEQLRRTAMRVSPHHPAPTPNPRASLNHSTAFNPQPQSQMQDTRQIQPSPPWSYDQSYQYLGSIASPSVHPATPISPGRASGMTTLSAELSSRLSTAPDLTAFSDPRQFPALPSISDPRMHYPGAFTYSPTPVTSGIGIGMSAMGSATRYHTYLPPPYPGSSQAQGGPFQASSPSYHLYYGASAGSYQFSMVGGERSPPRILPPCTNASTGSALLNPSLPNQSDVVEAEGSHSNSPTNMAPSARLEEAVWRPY
# Target sequence (Q13951 whole entry, looked up): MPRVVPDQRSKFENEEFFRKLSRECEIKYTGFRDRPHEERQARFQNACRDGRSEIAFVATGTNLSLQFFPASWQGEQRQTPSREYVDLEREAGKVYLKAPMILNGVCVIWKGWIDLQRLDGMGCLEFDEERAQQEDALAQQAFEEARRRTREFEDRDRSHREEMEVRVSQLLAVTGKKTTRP
#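 Room-temperature protein-protein interaction test with 30 nM each of His-tagged CBF-beta and biotinylated RUNX1, 15 min with compound, then 90 min with nickel plus streptavidin beads. Signal read in AlphaScreen mode.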
# KCNH2 3.1 block: blocks the human KCNH2 3.1 channel isoform; activity change, % (tested at about 1.8 µM); actives 0.95% (n = 340,000); U2OS KCNH2 3.1, thallium flux FluxOr; stronger effect = lower value;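 active = maximum activity change below -70%; inconclusive = maximum activity change from -70% to -50%; inactive = maximum activity change above -50%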;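 also: thallium influx rate constant from kinetic fluorescence after stimulation buffer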
#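 Thallium flux read-out: FluxOr dye with Red40 quencher in HBSS/HEPES, 45 min at RT. Rate constants from kinetic reads were normalized to positive and negative DMSO controls. Cells: U2OS virally expressing the 3.1 isoform.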
# hERG WT inh: KCNH2 (human, wildtype) channel inhibition; Q12809; U2OS, BacMam KCNH2, thallium flux FluxOr; stronger effect = lower value; activity change, % at 1.84 µM; actives 0.37% (n = 340,000);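 active = maximum activity change below -70%; inconclusive = maximum activity change between -70% and -50%; inactive = maximum activity change above -50%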
#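 U2OS cells transduced with wild-type KCNH2 virus are loaded with FluxOr dye for 45 min, and thallium flux is measured in kinetic reads before and after stimulation buffer. Rate constants are normalized to DMSO controls.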
# VDR inhibitor: vitamin D3 receptor (human) inhibition. P11473. VDR-SRC2-3 peptide fluorescence polarization, 2 h. Potency, µM, usual class: inhibitors. actives 0.93% (n = 400,000)
#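 Signal is fluorescence polarization, reporting how far test compounds block the interaction of VDR with the SRC2-3 coregulator peptide after a 2 h room-temperature incubation.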
# Numbers stand for hits; - = inactive; ? = inconclusive; . = no result shown; ! = not active in a repeat. Unless noted, calls follow the shape of the dose curve; as a rule, active = well fitted curve in the direction sought with a large enough effect; inconclusive = small, poorly fitted or top-dose-only effect, or another doubt; inactive = no such curve, though single readings can be large; an effect the other way counts as inactive or inconclusive.
SMILES,PLK1 PBD block,MBNL1-CUG inh,CBFb-RUNX1 inh,KCNH2 3.1 block,hERG WT inh,VDR inhibitor
COc1ccc(-c2csc3nc(C)nc(N4CCC(C)CC4)c23)cc1OC,-,-,-,-136.7,-,-
Cc1ccc(SCc2nc(-c3ccc(C(=O)Nc4cc(C)ccc4C)cc3)oc2C)cc1,.,.,.,.,.,-
CCOC(=O)C(NC(C)=O)(Nc1ccc(S(=O)(=O)Nc2nccs2)cc1)C(F)(F)F (stereo unspecified),-,-,-,-,-,-
Cc1ccc(NC(=O)CN2CCSc3ccc(S(=O)(=O)N4CCCC4)cc32)cc1C,.,.,.,.,.,-
CC(=O)c1ccc(NC(=O)C(C)n2c3ccccc3c3nc(=O)cc(C)n32)cc1 (stereo unspecified),-,-,?,-,-,-
COc1cc(OC)cc(C(=O)Nc2ccc(S(=O)(=O)N3CCCCC3c3cccnc3)cc2)c1 (stereo unspecified),.,.,.,.,.,-
Cc1ccc(-c2nn3c(C)nnc3s2)cc1NC(=O)CSc1ccc(Cl)cc1,-,-,-,-,-,-
COc1ccc(Cl)cc1NC(=O)CCN1C(=O)c2ccccc2Sc2ncccc21,.,.,.,.,.,-
CCOC(=O)c1sc(NC(=O)COc2ccccc2Cl)c(C(=O)OCC)c1C,.,.,.,.,.,-
CN(c1ccccc1C(=O)O)S(C)(=O)=O,-,-,-,-,-,-
CCCOc1ccc(N2C(=O)CC(NCc3ccc(S(N)(=O)=O)cc3)C2=O)cc1 (stereo unspecified),-,-,-,-,-,-
Cc1cccc(C(=O)c2c(N)sc3c2CCCC3)c1,?,-,-,-,-,-
CC(=O)NC(=S)Nc1sc2c(c1C#N)CCCCC2,10.6µM,-,-,-,-,-
COc1ccc(-c2nc(Cn3c(SCc4ccc(C)cc4)nc4ccncc43)c(C)o2)cc1OC,-,-,-,-122.2,-,-
c1ccc2c(c1)ncn2Cc1nnc2sc(-c3ccncc3)nn12,12µM,-,-,-,-,-
COCCOC(=O)c1[nH]c2c(c1C)C(=O)C(C(=O)OC)C(C)C2 (stereo unspecified),-,-,-,-,-,-
CN(CC1CCN(CCc2cccc(C(F)(F)F)c2)CC1)C(=O)c1ccccc1,-,-,.,-,-,-
O=C(O)c1ccccc1C(=O)c1ccc(-c2ccccc2)cc1,-,-,.,-,-,-
O=C(/C=C/c1ccc2c(c1)OCO2)c1cccnc1,-,-,.,-,-,?
O=C(O)c1[nH]c2ccc([N+](=O)[O-])cc2c1-c1ccccc1,?,?,-,-194,-,-
Cc1ccc(/C=N/NC(=O)c2nnn(-c3nonc3N)c2CNc2ccccc2)cc1,19µM,-,.,-,-,?
COC(=O)CC1C(=O)NCCN1C(=O)c1ccc2oc(C(C)C)nc2c1 (stereo unspecified),30µM,-,.,-,-,?
CCOc1ccc(C(=O)Nc2ccc(NC(=O)c3ccco3)c(Cl)c2)cc1Br,-,-,-,-80.8,-,-
COc1ccc(-c2cc(C)no2)cc1S(=O)(=O)Nc1c(C)cc(C)cc1C,.,.,.,.,.,-
Clc1ccc(CN2C3=NCCCN3c3ccccc32)c(Cl)c1,-,-,.,-94,-,-
SMILES,PLK1 PBD block,MBNL1-CUG inh,CBFb-RUNX1 inh,KCNH2 3.1 block,hERG WT inh,VDR inhibitor
COC(=O)c1cc(S(=O)(=O)NCc2cccs2)c[nH]1,-,-,.,-,-244,-
CCOC(=O)Cn1c(=O)c2c(nc3n2CCN3c2ccc(CC)cc2)n(C)c1=O,.,.,.,.,.,-
CCCCC/C=C/C1=CC(=O)C[C@H](c2ccc(OC)cc2)C1,-,.,.,-,-,-
Cc1ccc2c(c1C)NC(=O)C21N2CCCC2C(C(=O)c2ccc3ccccc3c2)C12C(=O)Nc1ccccc12 (stereo unspecified),-,-,-,-86,-,?
Cc1cc(NS(=O)(=O)c2ccc(NC(=O)/C=C/c3ccccc3)cc2)nc(C)n1,-,.,.,-,-,-
CC(C)(C)N/N=C1\CC(c2ccccc2)Oc2ccccc21 (stereo unspecified),30µM,-,-,-,-,-
OCCCNCc1ccc(Cl)cc1Cl,29.9µM,-,-,-,-,-
CCOCCCn1c(=NC(=O)c2cccnc2)c(C(=O)OCC)cc2c(=O)n3ccccc3nc21,19µM!,?,-,-,-,?
CCOC(=O)C1=C(O)c2ccccc2C(=O)/C1=C\c1ccc(CC)cc1,2.99µM,?,-,-,-,3.55µM
CCOc1ccc(C(=O)NCCc2sc(-c3ccc(OC)c(OC)c3)nc2C)cc1,.,.,.,.,.,-
CCCn1c(=O)c2ccccc2n2c(SCC(=O)NCc3cccs3)nnc12,27µM,-,-,-,-,-
O=C(COc1ccc(F)cc1)OCc1cc(=O)n2nc(C3CC3)sc2n1,.,.,.,.,.,-
COc1cc(/C=C2/SC(=S)N(C)C2=O)ccc1OC(=O)c1ccco1,-,.,-,-,-,-
CCOC(=O)c1c(C)[nH]c(C)c1S(=O)(=O)N1CCC(C(=O)Nc2ccccc2CC)CC1,.,.,.,.,.,-
CC1(C)CC(=O)C(C=NCCN2CCNCC2)=C(O)C1,-,-,-,-,-,-
O=C(CSc1nccn1-c1ncc(C(F)(F)F)cc1Cl)c1ccc(Cl)cc1,?,-,-,-,-,45µM
Cc1oc(-c2ccc(-c3ccccc3)cc2)nc1CN(C)C1CCOC1 (stereo unspecified),24µM,-,-,-,-,-
O=c1[nH]c(=S)[nH]c2scc(-c3ccc(Br)cc3)c12,26.7µM,.,.,-,-,-
CC(C)(C)c1cnnn1-c1ccc(C=O)cc1,-,-,-,-,-,-
CC(C)Cn1c(N)c(C(=O)CSc2nc3ccccc3n2C)c(=O)n(C)c1=O,-,-,-,-,-,-
Cc1ccc(-n2c(-c3c(-c4ccccc4)noc3C)n[nH]c2=S)cc1,-,-,-,-187.5,-,-
COc1c(/C=C2\SC(=Nc3ccccc3Cl)NC2=O)cccc1[N+](=O)[O-],?,-,.,-,-,-
O=C(/C=C/c1ccc(Br)o1)NCc1ccccc1,?,-,-,-,-,89.1µM
COC(=O)/C=C/COc1ccccc1[N+](=O)[O-],3.36µM,-,-,-,.,?
Nc1cc(C(=O)O)c(N)c2c1C(=O)c1ccccc1C2=O,19µM,?,.,-,-,8.9µM
CCC(CC)c1nnc(NC(=O)c2ccc3c(c2)OCO3)s1,26.7µM,-,.,-,-,79.4µM
CC(C)(C)OC(=O)NS(=O)(=O)NCc1ccco1,.,.,-,.,.,-
CCOc1ccc(CC(=O)NNC(=S)NC2CCCCC2)cc1OCC,-,-,-,-,-,-
CCOC(=O)C(C(=O)c1ccccc1)[C@H](CCc1ccccc1)NC(=O)OC (stereo partly specified),.,.,-,.,.,-
O=C(NC(C(=O)O)c1ccccc1)c1ccccc1 (stereo unspecified),-,-,-,-,-,-
